FadD28 binding: inhibitors of Mycobacterium tuberculosis FadD28 bisubstrate binding; FadD28 bisubstrate probe binding, fluorescence polarization; inhibition, % at 12.5 µM; 360,000 compounds, 0.22% hits; in the data active = inhibition above about 8.5%, passing the limit was not always enough; inconclusive = no clear call, values can overlap the other calls
RecA splice inh: inhibitors of M. tuberculosis RecA intein splicing | 290,000 compounds, 0.75% hits | cell-free RecA intein splicing, fluorescence | inhibition, % (test concentration not listed) | AID 2221 | P9WHJ3; in the data active = inhibition above about 30%; inconclusive = no clear call, values can overlap the other calls;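 note: 0% = vehicle wells and 100% = reference inhibitor control wells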
UGM FP inh: Mtb UDP-galactopyranose mutase inhibition | P9WIQ1 | purified UGM, fluorescence polarization probe displacement | inhibition, % at 10 µM | 320,000 compounds, 0.06% hits; in the data active = inhibition above about 10%, passing the limit was not always enough; inconclusive = no clear call, values can overlap the other calls
Target sequence (P9WIQ1 whole entry, looked up): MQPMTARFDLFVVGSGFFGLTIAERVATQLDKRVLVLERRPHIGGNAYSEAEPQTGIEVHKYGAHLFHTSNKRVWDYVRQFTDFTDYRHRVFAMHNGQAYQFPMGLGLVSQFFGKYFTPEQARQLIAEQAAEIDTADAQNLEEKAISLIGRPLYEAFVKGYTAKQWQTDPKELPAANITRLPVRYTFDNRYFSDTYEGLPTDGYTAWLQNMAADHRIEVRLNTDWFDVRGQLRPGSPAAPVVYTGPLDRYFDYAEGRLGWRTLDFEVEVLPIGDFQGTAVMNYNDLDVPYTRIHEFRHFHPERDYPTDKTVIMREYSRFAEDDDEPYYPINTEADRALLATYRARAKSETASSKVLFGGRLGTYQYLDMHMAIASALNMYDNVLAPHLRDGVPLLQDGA
BioA inh: BioA (M. tuberculosis) enzyme inhibition. purified M. tuberculosis BioA enzyme, plate reader. inhibition, % at 9.99 µM. 360,000 compounds, 0.096% hits. AID 602481; in the data active = inhibition above about 40%; inconclusive = no clear call, values can overlap the other calls
TcdB GH inh: blocks C. difficile toxin B glycohydrolase activity; P18177; TcdB glycohydrolase enzymatic assay, plate reader; inhibition, % at 9.99 µM; 350,000 compounds, 0.24% hits; AID 652162; in the data active = inhibition above about 10%
Rv3671c inh: inhibits the M. tuberculosis serine protease Rv3671c | P9WHR9 | inhibition, % at 5.96 µM | 320,000 compounds, 0.048% hits; in the data active = inhibition above about 38%;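 note: extracellular domain of Rv3671c used as enzyme; 0% = enzyme with DMSO and 100% = no enzyme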
GFP chromophore: counter-screen GFP chromophore formation inhibition; shares compounds with RecA splice inh; cell-free GFP chromophore formation, fluorescence; EC50, µM; 2,100 compounds, 83% hits; AID 434968; call rule not given here
* hit, by the source's call; u = inconclusive; x = no result given. Only some compounds are listed: those with a hit (about 0.9% of all), similar ones and a draw of the others.

SMILES	FadD28 binding	RecA splice inh	UGM FP inh	BioA inh	TcdB GH inh	Rv3671c inh	GFP chromophore
COc1ccc(-c2cc(C(F)(F)F)nc(S(=O)(=O)CCCC(=O)Nc3cccc(O)c3)n2)cc1OC	-7.8	62.3*	x	5.7	2.4	x	18.7*
CC1=NN(CCC#N)C(=O)/C1=C/c1ccc(N(C)C)cc1	-3.2	48.2*	2.5	0.7	1.9	-11.4	10.7*
COc1ccc(CN(C)C[C@@H]2Oc3ccc(NC(=O)C4CCCCC4)cc3C(=O)N([C@H](C)CO)C[C@@H]2C)cc1	x	x	x	x	0.4	x	x
O=C(Nc1cc(F)ccc1F)N[C@H]1CC[C@H](CCn2cc(C3CC3)nn2)O[C@@H]1CO	x	x	x	0.9	0.3	x	x
CCC(=O)N1[C@H](CO)[C@@H](c2ccc(C3=CCCC3)cc2)[C@@H]1CN(C)C(C)=O	x	x	x	0.2	x	x	x
CCN1C(=O)C(NC(C)=O)c2cc(OC)ccc21 (stereo not given)	-1.3	-3.4	2.3	-1.2	x	-0.8	x
CC(=O)c1ccc(-n2nncc2C(C)(C)C)cc1	-1.3	-3.7	2.5	x	1.0	2.7	x
CC(=O)Nc1ccc(N2CCCC(C)C2)c([N+](=O)[O-])c1 (stereo not given)	1.8	-1.7	-1.3	x	2.0	7.1	x
Cc1[nH]n(-c2cccc3ccccc23)c(=O)c1/C=N/NC(=O)c1cccc([N+](=O)[O-])c1	-2.7	10.0	4.9	-0.6	x	-5.6	x
COc1cc(/C=C2\C(=O)N(CCC#N)N=C2C)ccc1OCC(=O)Nc1ccccc1	-4.1	78.9*	-1.5	0.3	x	-210.8	5.61*
CO[C@@H]1CN(C)C(=O)c2cc(NC(=O)C3CC3)ccc2OC[C@@H](C)N(CC2CC2)C[C@@H]1C	x	x	x	-0.5	1.0	x	x
O=C(CCl)N(C/C=C/c1ccccc1)c1ccc2c(c1)OCCO2	-3.3	84.9*	-1.7	x	0.4	7.1	3.03*
CS(=O)(=O)c1ccc(C(=O)OCc2nnc(-c3ccccc3)o2)cc1[N+](=O)[O-]	-0.6	73.5*	x	x	-0.1	x	13.6*
COCC#Cc1ccc2c(c1)O[C@@H](CN(C)CC1CC1)[C@@H](C)CN([C@@H](C)CO)S2(=O)=O	x	x	x	0.7	-1.0	x	x
COCC(=O)Nc1ccc2c(c1)OC[C@@H](C)N(C(=O)Cc1ccccn1)C[C@H](C)[C@H](OC)CN(C)C2=O	x	x	x	-1.2	-0.5	x	x
Cc1ccc2nc(/C(C#N)=C\c3ccc([N+](=O)[O-])o3)[nH]c2c1	-1.8	34.1*	0.9	-0.9	x	-16.3	8.37*
COc1ccc(OC)c(NC(=O)Cc2ccc(NC3=NC4CS(=O)(=O)CC4S3)cc2)c1 (stereo not given)	0.1	38.0*	-0.1	-0.2	0.2	-0.4	>38
CC(=O)N(C1=C(Cl)C(=O)c2ccccc2C1=O)C1CCCCC1	-0.1	92.5*	-0.3	-0.5	-3.0	-68.0	1.28*
Cc1cc(C2C(C#N)=C(N)Oc3n[nH]c(C)c32)c(C)s1 (stereo not given)	-1.9	80.8*	-0.1	1.8	x	-0.8	36.5*
S=C1NCCC12C(=S)Nc1ccccc12 (stereo not given)	-0.6	37.2*	-1.6	-0.1	1.7	2.1	>38
Cc1cc(C(c2ccc(O)cc2)c2cc(C)c(O)cc2C)c(C)cc1O	0.1	33.1*	2.8	-0.7	0.6	-12.1	>38
C[C@H]1CN([C@@H](C)CO)S(=O)(=O)c2ccc(-c3cncnc3)cc2O[C@H]1CN(C)C(=O)c1ccc2c(c1)OCO2	x	x	x	0.3	1.4	x	x
CC1=C(C)CC2(SC1)C(=O)N(c1ccccc1)N=C2N (stereo not given)	1.6	75.8*	0.6	x	0.8	15.8	4.15*
CCC(CC)C1C(C#N)=C(N)Oc2n[nH]c(C)c21 (stereo not given)	-5.6	-6.9	-2.3	2.2	x	1.3	x
NC(=O)c1sc2nc3c(c(-c4ccco4)c2c1N)CCC3	2.0	6.7	0.0	3.9	1.8	-3.5	x
SMILES	FadD28 binding	RecA splice inh	UGM FP inh	BioA inh	TcdB GH inh	Rv3671c inh	GFP chromophore
C[C@@H]1CN([C@@H](C)CO)C(=O)c2cc(C#CCN(C)C)cnc2O[C@@H]1CN(C)S(C)(=O)=O	x	x	x	-0.6	0.0	x	x
CCOC(=O)C(Nc1ccc2ccccc2c1)C(=O)OCC	-0.6	70.5*	-2.2	x	x	-7.6	21.8*
O=C1C=C(Nc2cccc3cccnc23)c2ccccc2C1=O	5.3	90.1*	-2.0	-2.5	-0.4	-11.9	3.59*
CC(CCc1ccccc1)NC(=O)COC(=O)c1ccc(S(C)(=O)=O)c([N+](=O)[O-])c1 (stereo not given)	-4.0	55.4*	-2.7	x	1.6	-35.9	31.9*
COc1ccc(NC2c3ccccc3C(=O)N2c2cccnc2)cc1 (stereo not given)	0.1	0.8	0.3	7.2	1.1	2.9	x
O=C1C=C(Nc2ccccc2)C(=O)c2ccccc21	-0.8	13.1	-1.8	0.3	0.3	-12.0	x
CS(=O)(=O)Nc1ccc2c(c1)[C@H]1C[C@H](CC(=O)NC3CCCC3)O[C@H](CO)[C@H]1O2	x	x	x	0.5	-1.1	x	x
CCCNC(=O)N1CCC2(CC1)CN(C(=O)Nc1ccc(F)cc1)[C@@H](CO)c1[nH]c3cc(OC)ccc3c12	x	x	x	x	-0.6	x	x
O=C1NC(=O)C(=Cc2ccc(-c3cc(Cl)ccc3[N+](=O)[O-])o2)C(=O)N1	4.3	1.3	x	x	1.6	x	x
O=C(N[C@@H]1C=C[C@H](CC(=O)N2CCc3ccccc3C2)O[C@@H]1CO)C1CCOCC1	x	x	x	x	-0.5	x	x
CCC(=O)N1C[C@H](C)[C@H](OC)CN(C)C(=O)c2ccc(NC(=O)c3cnccn3)cc2OC[C@H]1C	x	x	x	3.5	0.4	x	x
O=C(Nc1ccccc1)N1CCN(c2ccccc2)CC1	0.5	x	x	-0.5	1.0	x	x
O=C(Nc1cc([N+](=O)[O-])ccc1N1CCOCC1)c1cccs1	0.7	-1.3	0.7	-1.9	3.1	5.2	x
N#CC1=C(N)Oc2n[nH]c(-c3ccccc3)c2C1c1cccc(OC(=O)N2CCOCC2)c1 (stereo not given)	-2.5	67.6*	-1.0	0.5	x	-4.9	10.1*
Nc1c(N2CCCC2)cc(Cl)c2nonc12	0.3	69.8*	0.4	x	x	-37.3	5.09*
O=C1C=C(Nc2ccccc2)c2ccccc2C1=O	-0.4	69.6*	x	x	-0.7	x	0.85*
O=C(CN1CCOCC1)NCC[C@H]1CC[C@H](NC(=O)c2ccc3c(c2)OCO3)[C@H](CO)O1	x	x	x	-1.0	-4.3	x	x
CCOC(=O)CSc1nnc(NCC(=O)OC)c(=O)[nH]1	-2.9	37.2*	-1.2	-0.2	x	-0.2	>38
CC(C)NC(=O)Nc1cccc2c1O[C@H](CN(C)C(=O)NC(C)C)[C@H](C)CN([C@@H](C)CO)C2=O	x	x	x	-2.2	1.0	x	x
N#C/C(=C\c1cccc(O)c1)c1nc2ccccc2o1	-3.7	69.3*	0.8	0.5	0.2	-4.4	20.7*
O=C1C=C(Nc2ccccc2C(=O)O)c2ccccc2C1=O	u	96.7*	2.3	1.1	-1.0	-71.0	2.47*
Cc1ccc(S(=O)(=O)N(C)C[C@@H]2OCCCC[C@@H](C)Oc3ccc(NS(=O)(=O)c4cccs4)cc3C(=O)N([C@@H](C)CO)C[C@@H]2C)cc1	x	x	x	5.6	0.6	x	x
